Test results from the OligoGym collection.

Biological target: ZNF219
Experiment: pooled miR-30 sensor sort-seq; sequence = guide strand
Conditions: shRNA
Also: reference of the scale not given here.

Row | Sequence | sensor-assay potency score (higher = more potent)
1 | TCCAACTCCAGCAACAGGCGTG | -0.967
2 | TATCGCTGCAGATCCAGCTCGC | 0.347
3 | TAGTAGCGCGCGCTCTTCCAAC | -1.67
4 | TACTTGAGCGAGCCGGACTGGG | -1.26
5 | TGGAGTATCGCTGCAGATCCAG | -1.26
6 | TCGCAGATGCACTTTGAGGTGA | -0.383
7 | TTTATTGGGGACACGACTCTGC | 0.537
8 | TGTAGGTGATACTTGAGCGAGC | -0.911
9 | TTGAGGTGATGTGCTGAGCGGA | -0.983

Biological target: ZNF233
Experiment: as above
Conditions: shRNA

Row | Sequence | sensor-assay potency score (higher = more potent)
10 | TATTAGGTCTTGATTACTGGTT | -0.618
11 | TAATCTTACTTCTTGAAGGGTA | 0.461
12 | ATGTACACAACTTCTCTCCTGG | -0.0529
13 | TTTAGCAACTTGGACCTCTTGC | 0.0723
14 | TTAATTTACTTGTAAATTGTTC | -0.905
15 | TTTGCTGACACCTACTCTGATA | -0.77
16 | TATCTCATTTTGATTCTTGTGT | 0.251
17 | TTTACTTGTAAATTGTTCCCAT | 0.845
18 | TATCCTGTCACTTACTTCCCAT | -0.636
19 | TTAATCTTACTTCTTGAAGGGT | -0.195
20 | TCTTGTGTCCTGAACACCCATC | -0.866
21 | TTCTTGTGTCCTGAACACCCAT | -0.736

Biological target: ZNF24
Experiment: as above
Conditions: shRNA

Row | Sequence | sensor-assay potency score (higher = more potent)
22 | TTCACTCTCCAAATCCTCCAGC | -0.297
23 | TTTCTCTTTCTTTCAAACCTGC | 0.00433
24 | TGGATGATGATCTCGAACCCAA | -0.874
25 | TTTGTGTGCGTCTCTGGCCTGA | -0.444
26 | TTCTGCATTGTGTCTTCTCTGA | 0.000948
27 | TAATGCTGAAGGAAGCTCCTGC | 0.616
28 | TCTTCTACTAGTACTTCCCGTT | 0.168
29 | TAAAAATTTGAGGAACACCCAT | -0.488
30 | TAGTGCTCCATTTTCAGTCCTA | 0.194
31 | TTGAGGAACACCCATACTGAGA | -1.26
32 | TAAGTATTGAATCTTCTTCCAC | -0.673
33 | AAAAATTTGAGGAACACCCATA | -0.922

Biological target: ZNF250
Experiment: as above
Conditions: shRNA

Row | Sequence | sensor-assay potency score (higher = more potent)
34 | TGTCTTGTTGTGTACAGGCTGT | -0.552
35 | TGTATTTTGACTCTCTCCCTTG | -0.459
36 | TTTTGTGACACTGAATCGCCAA | 0.484
37 | TTATTTTCTTGATCAATCCTCC | 0.32
38 | TGTATGTATCTTGTGATGCTGA | -0.256
39 | TTGTCTGAGTAGTCACTCCACA | -0.51
40 | TTAACAGAGACTTCTCTTGGGC | -0.0398
